# Test results reported in PubChem BioAssay (NCATS).
# Unmarked numbers belong to inactive results. Active and inactive are the calls of the source. Calls follow the shape of the dose curve; as a rule, active = well fitted activation curve with a large enough effect; inconclusive = small, poorly fitted or top-dose-only effect; inactive = flat fitted curve, though single readings scatter.
# Test: Cellular Toxicity (caspase-3) HepG2 (AID 654);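 also: cells exposed to compound for 16 hours before reading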
# Details: HepG2 caspase-3 activation, luminescence, 0% = DMSO only, 100% = tamoxifen; series mostly up to 92.2 µM; caspase-3 activation: at the top concentration
# Description: NIH Chemical Genomics Center [NCGC]
# NIH Molecular Libraries Screening Centers Network [MLSCN]
# National Institutes of Environmental Health Sciences [NIEHS]
# National Toxicology Program [NTP]
# We have developed a 1536-well cell-based assay for quantitative high throughput screening (qHTS) against a number of cell lines to determine in vitro caspase 3/7 of small molecules. This particular assay uses the HepG2 cell line which is derived from human hepatocellular carcinoma.
# NCGC Assay Protocol Summary:
# The Caspase-Glo 3/7 assay (Promega) is a homogeneous method to measure caspase-3 and caspase-7 activities in cultured cells. The quantitation of caspase 3/7 activity is based on the cleavage of a peptide-aminoluciferin substrate. After caspase cleaves the substrate the free aminoluciferin is liberated and serves as the substrate of luciferase, which generates the light. The luminescent signal is proportional to amount of caspase 3/7 activity present.
# Using the Caspase-Glo 3/7 assay, the amount of caspase 3/7 activity was measured in the HepG2 cell line with complete culture medium following compound treatment for 16 hours. The assay was performed in opaque white 1536-well plates. In the screen, tamoxifen and doxorubicin were used as positive controls. Library compounds were measured for their ability to cause the activation of caspase 3/7 in the cell line, as reflected by an increase in luminescence signal, in a concentration-dependent manner. Data were normalized to the controls for basal activity (DMSO only) and 100% stimulation (100 uM tamoxifen). AC50 values were determined from concentration-response data modeled with the standard Hill equation.
# qHTS protocol for caspase 3/7 assay in HepG2 cells
# [Step] [Parameter] [Value] [Description]
# 1. Reagent; 5 uL; 1500 HepG2 cells/well
# 2. Time; 5 hr; 37 °C incubation
# 4. Controls; 23 nL; Tamoxifen 0.23 uM to 100 uM & Doxorubicin 7.0 pM to 100 uM
# 5. Time; 16 hr; 37 °C incubation
# 6. Reagent; 5 uL; Caspase-Glo 3/7 reagent
# 7. Time; 20 min; Room Temperature
# 8. Detection; Luminescence; Viewlux plate reader
# Keywords: caspase 3/7, apoptosis, HepG2 cell line, luminescence, NTPHTS, NTPHTS_NCGC, NIEHS, EPA, DSSTox, MLSMR, MLSCN, NIH Roadmap, qHTS, NCGC
SMILES,caspase-3 activation,outcome
NNC(N)=O,-0.0697%,–
O=[N+]([O-])c1ccc(F)c([N+](=O)[O-])c1,-3.78%,–
CC(C)(C)c1cc(O)ccc1O,–,inactive
S=C=S,0.0255%,–
C=CCN=C=S,0.179%,–
CC(C)Nc1ccc(Nc2ccccc2)cc1,-1.74%,–
Oc1cc(Cl)c(Cl)cc1Cl,-0.767%,–
CC(C)CCON=O,0.974%,–
O=Cc1ccco1,0.944%,–
[O]=[Cd],0.32%,–
ClC(Cl)(Cl)Cl,–,inactive
CCCCCl,3.32%,–
Clc1ccccc1Cl,0.678%,–
O=C(O)C(Cl)(Cl)Cl,–,inactive
O=C1C=CC(=O)C=C1,6.41%,–
COC1=CC(=O)O[C@@H](/C=C/c2ccccc2)C1,-1.11%,–

SMILES,caspase-3 activation,outcome
ClC=C(Cl)Cl,-0.327%,–
O=C1C2CC=CCC2C(=O)N1SC(Cl)(Cl)Cl (stereo unspecified),–,inactive
CCCCCCCCOC(=O)c1ccccc1C(=O)OCCCCCCCC,0.249%,–
[O]=[Cr](=[O])([OH])[O][Cr](=[O])(=[O])[OH],–,inactive
C[C@H]1CC[C@@H]2[C@@H](C)[C@H]3[C@H](C[C@H]4[C@@H]5CC=C6CC(O[C@@H]7O[C@H](CO)[C@H](O)[C@H](O[C@@H]8O[C@H](CO)[C@@H](O)[C@H](O)[C@H]8O)[C@H]7O[C@H]7O[C@@H](C)[C@H](O)[C@@H](O)[C@H]7O)CC[C@]6(C)[C@H]5CC[C@]34C)N2C1 (stereo partly specified),-3.35%,–
O=[N+]([O-])c1ccccc1,-0.245%,–
O=C/C=C/c1ccccc1,–,inactive
C[C@H]1CCC[C@H](O)CCCCCc2cc(O)cc(O)c2C(=O)O1,-1.12%,–
C[C@]12CCC(=O)C[C@@H]1CC[C@@H]1[C@@H]2CC[C@]2(C)[C@@H](O)CC[C@@H]12,0.83%,–
ClCC1CO1 (stereo unspecified),-0.225%,–
[Cl-].[Cl-].[Hg+2],-3.24%,–
O=CC=O,0.29%,–
CCOC(=O)c1ccccc1C(=O)OCC,–,inactive
COc1ccc2c(c1OC)C(=O)OC2C1c2cc3c(cc2CCN1C)OCO3 (stereo unspecified),0.0447%,–
O=C1CCO1,0.143%,–
